Screening data from PubChem.
FBW7 activator: human FBW7 E3 ligase activation, primary screen. 650,000 compounds, 0.13% hits. Q969H0. AlphaScreen FBW7–phospho-cyclin E peptide binding, activator screen. normalized activity (activation), % at 26.1 µM; in the data active = normalized activity above about 1.9%;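 note: purified mutant Fbw7 with reduced substrate affinity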
TEAD-YAP inh: TEAD-YAP interaction inhibition. HEK-TIYL cells, TEAD-Gal4/YAP UAS-luciferase luminescence. 640,000 compounds, 1.4% hits. inhibition, % at 9.12 µM. AID 1259422; in the data active = inhibition above about 32%;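 note: 0% = median of test compound wells and 100% = reference inhibitor wells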
GPR151 ag: human GPR151 activation; 650,000 compounds, 1% hits; activation, % at 11.2 µM; PathHunter beta-arrestin GPR151 cells, luminescence; AID 1508602; Q8TDV0; in the data active = activation above about 4.9%;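 note: 0% = median of compound wells and 100% = cells with positive control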
MITF primary: inhibitors of human MITF; AlphaScreen MITF homodimerization, bead proximity signal; inhibition, % at 2.6 µM; 650,000 compounds, 0.91% hits; AID 1259374; in the data active = inhibition above about 50%;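 note: 0% = vehicle wells with protein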
Target sequence (O75030 whole entry, looked up): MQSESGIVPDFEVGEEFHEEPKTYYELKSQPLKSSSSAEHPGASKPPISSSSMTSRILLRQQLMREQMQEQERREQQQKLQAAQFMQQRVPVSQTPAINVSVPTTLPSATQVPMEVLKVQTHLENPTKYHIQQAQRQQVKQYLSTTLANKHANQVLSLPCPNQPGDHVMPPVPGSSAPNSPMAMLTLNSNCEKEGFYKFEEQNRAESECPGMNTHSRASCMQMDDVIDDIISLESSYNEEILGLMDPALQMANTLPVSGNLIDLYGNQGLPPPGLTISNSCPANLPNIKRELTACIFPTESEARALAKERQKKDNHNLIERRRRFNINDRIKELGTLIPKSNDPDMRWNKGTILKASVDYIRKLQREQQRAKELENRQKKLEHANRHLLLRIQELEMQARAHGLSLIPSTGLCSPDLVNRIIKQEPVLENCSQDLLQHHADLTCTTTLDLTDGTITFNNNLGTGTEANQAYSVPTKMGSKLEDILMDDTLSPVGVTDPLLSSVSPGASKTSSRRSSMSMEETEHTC
GPR151 confirm: confirmation of human GPR151 activators. shares compounds with GPR151 ag. GPR151 PathHunter beta-arrestin cells, luminescence, 90 min; % of EA-reagent control over plate median. activation, % at 11.2 µM. 6,700 tested, under 10 active. AID 1508609;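 active = mean percent activation across replicates above the confirmation screen cutoff of 4.91%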
GPR119 counter: activates human GPR119 in a GPR151 counter-screen | shares compounds with GPR151 ag | activation, % at 11.2 µM | 6,700 compounds, 0.3% hits | GPR119 PathHunter beta-arrestin cells, luminescence, 90 min; 0 = compound-well median, 100 = enzyme-acceptor control;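 active = mean percent activation in the counterscreen above 29.09%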;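 note: counterscreen on off-target GPR119 to flag nonselective hits from the GPR151 activator screen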
* hit, by the source's call; x = not tested or not shown. Hits are enriched below; roughly 3.4% of the tested compounds scored in any of these assays.

SMILES	FBW7 activator	TEAD-YAP inh	GPR151 ag	MITF primary	GPR151 confirm	GPR119 counter
COc1ccc(NCc2ccc(OC)c(OC)c2OC)cc1Cl	0	-31	7.9*	17	1	15
Cc1ccc(C(=O)/C=C\N2CCCCC2)cc1	0	-6	5.2*	14	-3	-30
O=C(COc1ccccc1)NCCc1cn2ccsc2n1	-1	2	5.0*	4	2	12
COc1cc(C)c(C(C)C)cc1S(=O)(=O)Nc1ccc(C(C)=O)cc1	0	13	1	-15	x	x
CCOC(=O)C1CCN(Cc2ccc(OC)cc2OC)CC1	0	6	2	24	x	x
CCOC(=O)N1CCC(NC(=O)c2ccc(CSCc3c(F)cccc3Cl)o2)CC1	0	1	5.3*	-17	-2	4
CC1CCN(C(=O)CSc2nc(=O)n(CCO)c3c2CCCC3)CC1	0	-1	8.3*	8	0	-1
CCOc1ccc(OCC)c(NC(=O)CN2CCN(C(C)=O)CC2)c1	0	-1	6.8*	19	-1	-6
CCCCCCOc1ccc(C(=O)OCC(=O)c2ccccc2)cc1	0	9	-1	-4	x	x
N#Cc1ccc(/C=N/NC(=S)NCc2ccccc2)cc1	0	3	0	8	x	x
OCCC1CCCCN1c1ccnc2c(-c3ccsc3)cnn12 (configuration not stated)	0	-54	5.4*	-9	0	0
Cc1ccccc1Nc1sc(C(=O)c2ccc([N+](=O)[O-])cc2)c(N)c1C(=O)NCc1ccc(Cl)cc1	0	4	6.4*	-3	2	21
Cc1ccc(OCC(=O)Nc2cc(-c3nc4cc(C(C)C)ccc4o3)ccc2Cl)cc1	0	6	-1	-1	x	x
CCCN(CCC)CCCNC(=O)C(=O)Nc1ccc(I)cc1	0	3	11*	-1	0	0
Cn1c(=O)[nH]c(=O)c2c1nc(N1CCN(c3cccc(Cl)c3)CC1)n2Cc1ccccc1	0	1	5.3*	-15	2	6
COc1ccc(NC(=O)c2sc3nc4c(cc3c2N)C(=O)CCC4)cc1	0	5	10*	5	1	12
O=C1CN(c2ccc(Cl)cc2)S(=O)(=O)c2ccccc2N1	0	-6	5.6*	2	1	-3
Clc1cccc(-c2cnc3ccc(NCc4ccccn4)nn23)c1	0	5	-1	-12	x	x
CC(Sc1nnc(NC(=O)c2ccccc2)s1)c1nc2ccccc2c(=O)[nH]1 (configuration not stated)	0	-1	5.7*	7	0	5
N#Cc1ccc(NC(=O)c2csc3c2CCCC3)cc1	0	-45	0	3	x	x
O=C(Nc1ccc([N+](=O)[O-])cc1)C1CC1	0	8	7.5*	5	1	-7
COC(=O)c1cc(OC)c(OC)cc1NC(=S)Nc1ccccc1	0	1	-2	2	x	x
COc1ccccc1NS(=O)(=O)c1ccc(Cl)c(C(=O)Nc2ccc(Cl)cc2)c1	0	9	9.6*	6	0	-8
Cc1ccc(C(C)C)c(OCC(=O)N/N=C2\CCCC(=O)C2)c1	0	2	2	4	x	x
O=C(Cn1nnc(-c2ccccc2Cl)n1)Nc1ccccc1Cl	0	9	4.9*	2	1	-2
SMILES	FBW7 activator	TEAD-YAP inh	GPR151 ag	MITF primary	GPR151 confirm	GPR119 counter
CCN1CCC(N(Cc2ccc(F)cc2)C(=O)Nc2cc(F)ccc2F)CC1	0	-1	5.1*	-5	0	10
S=C(c1cn(CCOc2ccccc2)c2ccccc12)N1CCCC1	0	-9	0	-2	x	x
CC1CCC(N2CCN(Cc3ccc(F)cc3)CC2)CC1 (configuration not stated)	0	-3	0	34	x	x
CC(=O)c1cccc(CN2CCN(CC3CCCCC3)C(CCO)C2)c1 (configuration not stated)	0	5	1	5	x	x
CC(C)C(=O)N1CCN(c2ccc(NC(=O)c3ncn[nH]3)cc2)CC1	-1	-2	-4	4	x	x
CC(C)C1Nc2c(C(=O)O)cccc2C2C=CCC21 (configuration not stated)	0	1	-1	17	x	x
COc1cc(C(=O)N2N=C(c3ccc4ccccc4c3)CC2c2ccccc2)cc(OC)c1OC (configuration not stated)	0	1	0	18	x	x
CC(C)N(C)C(=O)C1CC(=O)c2sc(NC(=O)c3ccccc3)nc2C1 (configuration not stated)	0	4	6.4*	11	0	10
CCC(CC)NC(=O)c1ccc(C)c([N+](=O)[O-])c1	0	-1	5.2*	1	1	0
COc1ccc(Cl)cc1NC(=O)Nc1cccc([N+](=O)[O-])c1C	0	8	8.3*	18	2	-1
Cn1cnnc1Sc1ccc([N+](=O)[O-])c2cnccc12	0	2	0	-4	x	x
OCc1ccccc1NC(=S)Nc1cccnc1	0	0	5.8*	12	-1	-10
COc1cc(C(=O)Nc2ccc(Cl)c(Cl)c2)c([N+](=O)[O-])cc1OC	0	6	-1	20	x	x
O=C(CSc1nc2[nH]ncc2c(=O)n1-c1cccc(C(F)(F)F)c1)Nc1ccc2c(c1)OCCO2	0	27	0	8	x	x
Cc1ccc(N2C(=O)CN(S(C)(=O)=O)CC2(C)C(=O)NC2CCCCC2)cc1C (configuration not stated)	0	1	5.1*	3	1	-9
O=C(CC1(O)C(=O)N(Cc2ccccc2)c2ccccc21)c1ccccc1 (configuration not stated)	0	1	-1	5	x	x
Oc1ccc2cc(-c3nc(-c4ccc(Br)cc4)cs3)c(=Nc3ccc(Br)cc3)oc2c1	0	12	0	12	x	x
Brc1ccccc1-c1nnc2sc(-c3ccco3)nn12	0	6	0	-9	x	x
CN1C(=O)/C(=C2\SC(=S)N(c3ccc(CC(=O)O)cc3)C2=O)c2ccccc21	0	3	6.9*	11	0	0
Cc1ccc(C)c(Cn2c(C(=O)O)c(CNCCC(C)C)c3ccccc32)c1	0	0	0	-8	x	x
Clc1ccc(Cn2ncc3c(N4CCN(C/C=C/c5ccccc5)CC4)ncnc32)c(Cl)c1	0	1	0	10	x	x
N#Cc1ccc(C(=O)Nc2nnc(-c3ccccn3)o2)cc1	0	-10	-9	24	x	x
